Assay results: the supplement of paper PMC8728848
Only a selection was taken, and the strongest signals are over-represented in it overall.

Key:
Experiment in all cases: glycan array binding signal (z-score within array); higher = stronger binding
Details in all cases: glycan notation: IUPAC condensed, linker removed
[1] = target: Fuc(a1-2)Gal(b1-3)GalNAc(b1-3)Gal(a1-4)Gal(b1-4)Glc
In short: (§1)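 From the Consortium for Functional Glycomics database, 3228 arrays were curated, keeping only those whose protein sequence was available. Binding is given as a within-array Z-score averaged across arrays sharing a protein sequence and across linkers. Negative Z-scores can be read as non-binding.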

[2] = target: Fuc(a1-2)Gal(b1-3)[Fuc(a1-4)]GlcNAc
In short: as §1

[3] = target: Fuc(a1-2)Gal(b1-3)[Fuc(a1-4)]GlcNAc(b1-2)Man(a1-3)[Fuc(a1-2)Gal(b1-3)[Fuc(a1-4)]GlcNAc(b1-2)Man(a1-3)]Man(b1-4)GlcNAc(b1-4)GlcNAc
In short: as §1

[4] = target: Fuc(a1-2)Gal(b1-3)[Fuc(a1-4)]GlcNAc(b1-3)[Gal(b1-4)GlcNAc(b1-6)]Gal(b1-4)Glc
In short: as §1

[5] = target: Fuc(a1-2)Gal(b1-4)GlcNAc(b1-2)Man
In short: as §1

[6] = target: Fuc(a1-2)[Gal(a1-3)]Gal(b1-3)GlcNAc(b1-6)GalNAc
In short: as §1

[7] = target: Fuc(a1-2)[Gal(a1-3)]Gal(b1-4)[Fuc(a1-3)]GlcNAc(b1-3)GalNAc
In short: as §1

[8] = target: Fuc(a1-2)[GalNAc(a1-3)]Gal(b1-3)GlcNAc(b1-6)GalNAc
In short: as §1

[9] = target: Fuc(a1-2)[GalNAc(a1-3)]Gal(b1-4)Glc
In short: as §1

[10] = target: Gal(a1-3)Gal(b1-3)GlcNAc(b1-2)Man(a1-3)[Gal(a1-3)Gal(b1-3)GlcNAc(b1-2)Man(a1-6)]Man(b1-4)GlcNAc(b1-4)GlcNAc
In short: as §1

[11] = target: Gal(a1-3)Gal(b1-3)[Fuc(a1-4)]GlcNAc(b1-2)Man(a1-3)[Gal(a1-3)Gal(b1-3)[Fuc(a1-4)]GlcNAc(b1-2)Man(a1-6)]Man(b1-4)GlcNAc(b1-4)GlcNAc
In short: as §1

[12] = target: Gal(a1-3)Gal(b1-4)[Fuc(a1-3)]GlcNAc(b1-2)Man(a1-3)[Gal(a1-3)Gal(b1-4)[Fuc(a1-3)]GlcNAc(b1-2)Man(a1-6)]Man(b1-4)GlcNAc(b1-4)GlcNAc
In short: as §1

[13] = target: Gal(a1-4)Gal(b1-4)GlcNAc(b1-3)Gal(b1-4)Glc
In short: as §1

[14] = target: Gal(a1-6)Glc
In short: as §1

[15] = target: Gal(b1-3)GalNAc(b1-3)Gal
In short: as §1

[16] = target: Gal(b1-3)GalNAc(b1-3)Gal(a1-4)Gal(b1-4)Glc
In short: as §1

[17] = target: Gal(b1-3)GlcNAc(b1-2)Man(a1-3)[Gal(b1-3)GlcNAc(b1-2)Man(a1-6)]Man(b1-4)GlcNAc(b1-4)[Fuc(a1-6)]GlcNAc
In short: as §1

[18] = target: Gal(b1-3)GlcNAc(b1-3)Gal(b1-4)GlcNAc(b1-2)Man(a1-3)[Gal(b1-3)GlcNAc(b1-3)Gal(b1-4)GlcNAc(b1-2)Man(a1-6)]Man(b1-4)GlcNAc(b1-4)GlcNAc
In short: as §1

[19] = target: Gal(b1-3)GlcNAc(b1-3)Gal(b1-4)[Fuc(a1-3)]GlcNAc(b1-6)[Gal(b1-3)GlcNAc(b1-3)]Gal(b1-4)Glc
In short: as §1

[20] = target: Gal(b1-3)GlcNAc(b1-3)GalNAc
In short: as §1

[21] = target: Gal(b1-3)GlcNAc(b1-6)[Gal(b1-3)]GalNAc
In short: as §1

[22] = target: Gal(b1-3)[Fuc(a1-4)]GlcNAc(b1-6)GalNAc
In short: as §1

[23] = target: Gal(b1-4)Glc6S
In short: as §1

[24] = target: Gal(b1-4)GlcNAc(b1-2)Man(a1-3)[Gal(b1-4)GlcNAc(b1-2)Man(a1-6)]Man(b1-4)GlcNAc(b1-4)[Fuc(a1-6)]GlcNAc
In short: as §1

[25] = target: Gal(b1-4)GlcNAc(b1-2)[Gal(b1-4)GlcNAc(b1-4)]Man(a1-3)[GlcNAc(b1-4)][Gal(b1-4)GlcNAc(b1-2)Man(a1-6)]Man(b1-4)GlcNAc(b1-4)GlcNAc
In short: as §1

[26] = target: Gal(b1-4)GlcNAc(b1-3)Gal(b1-4)GlcNAc(b1-2)Man(a1-3)[Gal(b1-4)GlcNAc(b1-3)Gal(b1-4)GlcNAc(b1-2)Man(a1-6)]Man(b1-4)GlcNAc(b1-4)GlcNAc
In short: as §1

[27] = target: Gal(b1-4)GlcNAc(b1-3)Gal(b1-4)GlcNAc(b1-2)Man(a1-3)[Gal(b1-4)GlcNAc(b1-3)Gal(b1-4)GlcNAc(b1-2)Man(a1-6)]Man(b1-4)GlcNAc(b1-4)[Fuc(a1-6)]GlcNAc
In short: as §1

B1: SUN4 (Saccharomyces cerevisiae), P53616 (protein)
chain: MGSSHHHHHHSSGLVPRGSHNGSIYGDLADFSGPYEKFEDGTIPCGQFPSGQGVIPISWLDEGGWSGVENTDTSTGGSCKEGSYCSYACQPGMSKTQWPSDQPSDGRSIGGLLCKDGYLYRSNTDTDYLCEWGVDAAYVVSELSNDVAICRTDYPGTENMVIPTYVQAGDSLPLTVVDQDTYYTWQGLKTSAQYYVNNAGISVEDACVWGSSSSGVGNWAPLNFGAGSSDGVAYLSLIPNPNNGNALNFNVKIVAADDSSTVNGECIYENGSFSGGSDGCTVSVTAGKAKFVLYN
For B1, the “glycan array binding signal (z-score)” value [1] was 0.954, the “glycan array binding signal (z-score)” value [2] was -0.752 and the “glycan array binding signal (z-score)” value [3] was -0.207. For the same binder, the “glycan array binding signal (z-score)” value [4] was 0.297, the “glycan array binding signal (z-score)” value [5] was 0.324 and the “glycan array binding signal (z-score)” value [6] was -0.368. For the same binder, the “glycan array binding signal (z-score)” value [7] was -0.487, the “glycan array binding signal (z-score)” value [8] was -0.525 and the “glycan array binding signal (z-score)” value [9] was -0.935. The “glycan array binding signal (z-score)” value [10] was 1.63, the “glycan array binding signal (z-score)” value [11] was 1.91 and the “glycan array binding signal (z-score)” value [12] was 3.09. For the same binder, the “glycan array binding signal (z-score)” value [13] was -0.077, the “glycan array binding signal (z-score)” value [14] was -1.22 and the “glycan array binding signal (z-score)” value [15] was -0.668. The “glycan array binding signal (z-score)” value [16] was 0.295, the “glycan array binding signal (z-score)” value [17] was -0.257 and the “glycan array binding signal (z-score)” value [18] was 0.342. For the same binder, the “glycan array binding signal (z-score)” value [19] was -0.488, the “glycan array binding signal (z-score)” value [20] was -0.163 and the “glycan array binding signal (z-score)” value [21] was 0.101. The “glycan array binding signal (z-score)” value [22] was 0.835, the “glycan array binding signal (z-score)” value [23] was -0.03 and the “glycan array binding signal (z-score)” value [24] was 0.829. The “glycan array binding signal (z-score)” value [25] was 0.208, the “glycan array binding signal (z-score)” value [26] was 2.66 and the “glycan array binding signal (z-score)” value [27] was 2.
